Compound activity: PubChem, Broad Institute
Hits are enriched below; roughly 2.1% of the tested compounds scored in any of these assays.
PvdQ acylase: blocks Pseudomonas aeruginosa PvdQ acylase activity; purified PvdQ acylase, fluorescence plate reader; inhibition, % at 10 µM; actives 0.063% (n = 340,000); AID 488965; in the data active = inhibition above about 30%, passing the limit was not always enough;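 also: 0% = vehicle neutral wells and 100% = reference inhibitor wells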
CFTR F508del cor: correctors of CFTR F508del function in bronchial epithelial cells | CFBE cells, YFP halide quenching; stimulated with forskolin plus potentiator P3; % fluorescence drop versus neutral controls | activity (quench increase), % at 7.58 µM | actives 0.36% (n = 350,000) | AID 720511;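 active = mean added fluorescence quench of at least 8% versus neutral control, with both replicates also reaching 8%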;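 also: cells transiently co-express mutant CFTR-F508del with the halide-sensitive YFP; corrector assay measuring rescue of mutant channel to the surface after 24 h compound exposure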
ARNT TACC3 PPI: disruptors of human ARNT/TACC3 interaction. actives 0.66% (n = 390,000). AID 623870. Q9Y6A5. AlphaScreen His-ARNT PAS-B/GST-TACC3 binding, luminescence; TACC3 fragment carries E629A point mutation. inhibition, % at 9.99 µM;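 active = mean inhibition of replicates at least 50% and at least half of replicates each reaching 50%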;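 also: 0% = complete ARNT plus TACC3 wells and 100% = ARNT alone without TACC3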
rRNA inh HTS: inhibits bacterial ribosomal RNA function over humanized ribosomes; E. coli WT GFP vs humanized-ribosome RFP mutants, fluorescence, 24 h; active compounds read low; DMSO median 0, no signal -100; GFP signal change (wild-type ribosome), % (test concentration not listed); actives 1.6% (n = 350,000); AID 720706;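 active = significant combined selectivity score with lowered wild-type GFP, culture density cut under 30%, mutant RFP and density less affected; inactive = any of these conditions unmet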
ERAP1 inh: blocks human ERAP1 aminopeptidase activity. Q9NZ08. recombinant ERAP1, Leu-AMC fluorescence, 60 min. inhibition, % at 10.7 µM. actives 0.15% (n = 340,000). AID 652197;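 active = mean replicate inhibition of at least 30%, or all replicates individually reaching that 30% level; inactive = mean below 30% and not every replicate reaching it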;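 also: 0% = neutral control wells and 100% = L-leucinethiol positive control wells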
Target sequence (Q9NZ08 whole entry, looked up): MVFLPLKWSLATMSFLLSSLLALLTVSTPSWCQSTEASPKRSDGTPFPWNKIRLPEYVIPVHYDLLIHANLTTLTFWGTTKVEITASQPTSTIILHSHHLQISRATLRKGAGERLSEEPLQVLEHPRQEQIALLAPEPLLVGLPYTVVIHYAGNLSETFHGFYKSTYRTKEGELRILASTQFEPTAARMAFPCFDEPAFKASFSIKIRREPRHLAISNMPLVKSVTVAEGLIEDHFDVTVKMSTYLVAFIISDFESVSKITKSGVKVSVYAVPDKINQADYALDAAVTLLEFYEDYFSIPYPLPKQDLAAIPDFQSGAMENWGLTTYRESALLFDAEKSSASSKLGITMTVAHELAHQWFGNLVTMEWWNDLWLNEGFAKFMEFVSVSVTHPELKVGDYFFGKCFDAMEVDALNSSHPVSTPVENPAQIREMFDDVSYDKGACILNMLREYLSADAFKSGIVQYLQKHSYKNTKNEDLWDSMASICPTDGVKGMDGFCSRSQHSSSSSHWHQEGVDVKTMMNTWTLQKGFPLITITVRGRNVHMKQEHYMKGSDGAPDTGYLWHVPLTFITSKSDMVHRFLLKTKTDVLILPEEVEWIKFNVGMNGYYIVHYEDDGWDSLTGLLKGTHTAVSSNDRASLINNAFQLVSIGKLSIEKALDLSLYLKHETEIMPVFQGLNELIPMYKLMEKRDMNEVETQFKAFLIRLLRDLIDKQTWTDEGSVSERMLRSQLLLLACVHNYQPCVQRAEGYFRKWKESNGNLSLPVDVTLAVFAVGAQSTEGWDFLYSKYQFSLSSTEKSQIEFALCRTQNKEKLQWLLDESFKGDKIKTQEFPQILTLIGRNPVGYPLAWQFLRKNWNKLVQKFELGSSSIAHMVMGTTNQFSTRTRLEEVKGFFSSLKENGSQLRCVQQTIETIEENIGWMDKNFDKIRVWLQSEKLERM
An asterisk follows results filed as active; / = no result shown.

SMILES	PvdQ acylase	CFTR F508del cor	ARNT TACC3 PPI	rRNA inh HTS	ERAP1 inh
O=c1ccc2c(-c3ccccc3)c3ccc(O)cc3oc-2c1	-14	58*	-3	50	-3
CN(CC(=O)Nc1cccc(F)c1)C(=O)Cn1c(=O)cnc2ccccc21	-4	-3	2	-1	-10
O=C(N/N=C/c1cc2c3c(c1O)CCCN3CCC2)c1ccccc1O	-10	8.3*	/	2	4
CCN(CC(=O)Nc1c(F)cccc1F)C(=O)C1CCN(C(=O)c2ccc(Cl)cc2)CC1	5	1	-1	6	2
COc1cc(-c2csc(C)n2)ccc1O	-14	/	-2	/	/
Cc1ccc(NC2=C(N3CCOCC3)C(=O)c3ccccc3C2=O)cc1	-6	/	62*	/	/
COc1ccc(-c2cc(=O)oc3cc(OC(C)C(=O)NC(Cc4c[nH]c5ccc(O)cc45)C(=O)O)ccc23)cc1 (stereo not given)	10	-3	35	/	31*
c1ccc(-c2cncnc2)nc1	-2	1	-2	16	3
O=C(Nc1cccc(NC(=O)c2cccs2)c1)c1ccc(F)cc1	-11	0	9	-28*	-2
S=C(NCCc1ccccc1)Nc1nccs1	-2	9.2*	-1	-22*	-2
CC(C)NC(=O)N(C)C[C@H]1Oc2ncc(-c3ccc(C(=O)N(C)C)cc3)cc2C(=O)N([C@H](C)CO)C[C@@H]1C	/	1	-11	4	0
S=C(Nc1ccc(Nc2ccccc2)cc1)Nc1ccccn1	-2	0	/	-32*	-3
COc1cc(/C=C/C(=O)c2ccc3c(c2)OCO3)cc(Cl)c1O	-5	9.7*	6	-5	6
COCCCNC(=S)N/N=C/c1ccc2ccccc2c1	-6	-3	6	-32*	8
C[C@H](CO)N1C[C@H](C)[C@@H](CN(C)Cc2ccc(Oc3ccccc3)cc2)Oc2c(NC(=O)c3ccc(-c4nccs4)cc3)cccc2C1=O	/	4	-18	4	-6
CN(Cc1c(C(=O)N/N=C/c2c(F)cccc2Cl)nnn1-c1nonc1N)c1ccccc1	3	2	4	-22*	-2
O=C(O)/C(=C\c1ccc2ccccc2c1)c1cccc2ccccc12	5	4	5	-47*	0
COc1ccc(-c2ccc3n(c2=O)C[C@@H]2[C@@H](CO)[C@H](C(=O)N(C)C)N(CC4CC4)[C@H]32)cc1	/	-2	3	2	-2
CC(Oc1ccccc1)C(=O)NNC(=O)c1ccccn1 (stereo not given)	-1	1	51*	-25	4
C[C@H]1CN([C@@H](C)CO)C(=O)c2cc(NC(=O)Nc3cccc4ccccc34)ccc2O[C@@H]1CN(C)S(C)(=O)=O	/	-1	-1	-4	1
COc1ccccc1NC(=O)C(=O)NCC1COc2ccccc2O1 (stereo not given)	-17	-1	-1	-23*	-2
CO[C@H]1CN(C)C(=O)c2cc(NS(C)(=O)=O)ccc2OC[C@H](C)NC[C@H]1C	/	0	/	0	-1
Cc1ccc(S(=O)(=O)N2C[C@H]3[C@H]4C(=O)N(c5ccccc5)C(=O)[C@H]4C[C@H](OC(=O)NC4CC4)[C@@]3(O)C2)cc1	/	0	/	-4	-2
O=c1cc(-c2ccccc2)oc2cc(O)ccc12	1	0	-2	5	-3
O=C(c1ccncc1)N1CC(=O)N2[C@H](CO)[C@H](c3ccc(C#CCC4CCCC4)cc3)[C@H]2C1	/	/	/	3	/
Cc1ccc(NC(=O)c2c(C)noc2C)cc1S(=O)(=O)N1CCOCC1	-12	9.9*	-4	2	0
